Pol beta inh = blocks human DNA polymerase beta activity; P06746; Pol beta primer extension/strand displacement, fluorescence kinetic; Potency, µM (top dose mostly 114 µM), most hits filed as inhibitors; 340,000 compounds, 1.3% hits
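Kinetic readout of DNA synthesis with strand displacement by Pol beta. Compound and 10 nM enzyme sit 15 min at room temperature; 50 nM substrate starts the reaction, read immediately and at 10 min.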
Pol kappa inh-1 = blocks human DNA polymerase kappa activity | Q9UBT6 | purified Pol kappa, fluorescent DNA synthesis assay, 10 min | 400,000 compounds, 0.53% hits | Potency, µM (top dose mostly 107 µM), actives largely listed as inhibitors
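Kinetic fluorescence screen: compound preincubated 15 min RT with 10 nM enzyme; 50 nM substrate (final) initiates; reads at 0/10 min.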
POLI inh = DNA polymerase iota (human) inhibition; Q9UNA4; 390,000 compounds, 1% hits; Potency, µM (titrated, usually from 115 µM), usual class: inhibitors; Pol iota fluorescent replication assay, 10 min
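Pol iota at 10 nM preincubated 15 min with compounds at room temperature; reaction started with fluorescent substrate, 50 nM final. Fluorescence read kinetically at 0 and 10 min; buffer-only wells as negative control.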
TDP1 inh = blocks human tyrosyl-DNA phosphodiesterase 1; 350,000 compounds, 0.28% hits; recombinant TDP1, AlphaScreen DNA substrate cleavage; Q9NUW8; Potency, µM (doses to about 130 µM), most hits filed as inhibitors; AID 485290; note: nearly all actives have a fitted effect of over 40% in size
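Tdp1 1 nM final; 15 min RT w/ cpd; substrate 15 nM, 5 min; beads 10 ug/ml, 10 min; AlphaScreen read. Neg ctrl: no enzyme.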
FEN1 inh = inhibitors of human flap endonuclease 1; P39748; Recombinant FEN1 flap cleavage, fluorescence, 15 min; Potency, µM (titrated, usually from 114 µM), most hits filed as inhibitors; 390,000 compounds, 0.35% hits; note: nearly all actives have a fitted effect of over 65% in size
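Read-out was taken twice, immediately and after 15 min, following addition of 50 nM substrate to 10 nM FEN1 that had sat with test compound for 15 min at room temperature. Curves came from a four-parameter Hill model.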
Pol eta inh-1 = DNA polymerase eta (human) inhibition. recombinant Pol eta, fluorescent DNA replication assay. Potency, µM (highest dose often 114 µM), hits mostly inhibitors. 390,000 compounds, 1.2% hits. Q9Y253
Target sequence (Q9Y253 whole entry, looked up): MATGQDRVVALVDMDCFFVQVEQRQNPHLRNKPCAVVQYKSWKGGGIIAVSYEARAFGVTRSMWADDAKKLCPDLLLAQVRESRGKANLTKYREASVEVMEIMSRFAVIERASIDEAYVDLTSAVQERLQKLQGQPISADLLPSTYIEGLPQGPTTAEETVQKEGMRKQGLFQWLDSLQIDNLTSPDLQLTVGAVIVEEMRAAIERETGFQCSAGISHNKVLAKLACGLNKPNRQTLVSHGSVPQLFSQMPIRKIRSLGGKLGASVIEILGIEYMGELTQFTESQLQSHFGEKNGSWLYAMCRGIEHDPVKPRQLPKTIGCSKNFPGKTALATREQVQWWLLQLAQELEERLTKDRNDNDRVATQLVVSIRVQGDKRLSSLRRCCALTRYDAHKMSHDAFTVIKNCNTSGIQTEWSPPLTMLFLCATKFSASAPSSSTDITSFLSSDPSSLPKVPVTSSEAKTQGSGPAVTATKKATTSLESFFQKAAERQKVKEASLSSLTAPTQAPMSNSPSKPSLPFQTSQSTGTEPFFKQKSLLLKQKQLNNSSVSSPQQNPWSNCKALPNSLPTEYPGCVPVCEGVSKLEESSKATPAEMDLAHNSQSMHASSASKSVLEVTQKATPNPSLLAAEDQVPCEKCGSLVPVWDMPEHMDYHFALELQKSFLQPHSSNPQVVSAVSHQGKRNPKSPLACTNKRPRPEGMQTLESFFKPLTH
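Pol eta at 10 nM preincubated with compounds 15 min at room temperature; reaction started with fluorescent substrate (50 nM final) and read kinetically at 0 and 10 min.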
PGK validate = validation of Trypanosoma brucei phosphoglycerate kinase inhibitors; TbPGK coupled GAPDH assay, Kinase-Glo luminescence; 500 compounds, 79% hits; Potency, µM (series often up to 57.5 µM), usual class: inhibitors; AID 686980; shares compounds with Pol kappa inh-1; note: nearly all actives have a fitted effect of over 65% in size
POLI cherry-pick = Confirm cherry-picked inhibitors of human polymerase iota | shares compounds with Pol kappa inh-1 | 1,500 compounds, 77% hits | AID 720496 | Pol iota primer extension, TAMRA/BHQ fluorescence | Potency, µM, most hits filed as inhibitors
Pol kappa inh-2 = Pol kappa (human) inhibition, cherry-pick confirmation. 920 compounds, 76% hits. Potency, µM, actives largely listed as inhibitors. AID 720501. purified Pol-kappa, fluorescent strand-displacement substrate. shares compounds with Pol eta inh-1
Pol eta inh-2 = Pol eta (human) inhibition, cherry-pick confirmation. shares compounds with Pol eta inh-1. Pol eta primer extension, TAMRA/BHQ fluorescence, 10 min. Potency, µM, actives largely listed as inhibitors. 2,600 compounds, 64% hits
Numbers stand for hits; n = inactive; u = inconclusive; x = no result shown. Rows were chosen to be rich in hits. Some 2.4% of all compounds tested hit in one or more screens of this group. Calls come from the whole dose curve; as a rule, active = well fitted curve in the direction sought with a large enough effect; inconclusive = small, poorly fitted or top-dose-only effect, or another doubt; inactive = no such curve, though single readings can be large; an effect the other way counts as inactive or inconclusive.

SMILES	Pol beta inh	Pol kappa inh-1	POLI inh	TDP1 inh	FEN1 inh	Pol eta inh-1	POLI cherry-pick	Pol eta inh-2	others
Cc1cc(SCC(=O)Nc2ccc3[nH]c(=O)[nH]c3c2)nc2ccccc12	x	n	u	44.7µM	n	39.8µM	59.7	x	Pol kappa inh-2=u
Cn1nc(-c2ccc(F)cc2)nc2c(=O)n(C)c(=O)nc1-2	x	n	n	n	n	x	1.34	0.849
Clc1ccc(CCNC(c2ccc(Cl)cc2)c2nnc(-c3ccccc3)o2)cc1 (stereo not given)	n	n	n	n	n	n	x	x
CCC(C)[C@H]1CNCCN1CCc1cccc2ccccc12 (stereo not given in full)	x	n	u	u	n	n	x	x	PGK validate=u
O=C1NC(=Nc2ccc3ccccc3c2)S/C1=C/c1ccco1	8.9µM	u	u	n	n	35µM	38	u	Pol kappa inh-2=27
CC(=O)c1cccc(OCC(=O)N(C)CC(=O)NCc2ccco2)c1	x	35µM	7.9µM	7.1µM	u	3.2µM	15	5.4	PGK validate=3.3µM;Pol kappa inh-2=19
O=c1c2ccccc2c(C=Nc2cccc(O)c2)c(O)n1-c1ccc2c(c1)OCO2	40µM	n	u	n	n	13µM	u	u
Oc1ccc(NCc2ccccc2OCc2ccccc2Cl)cc1	n	n	u	n	u	x	x	u
NS(=O)(=O)c1ccc(NC(=O)C2Cc3ccccc3CN2C(=O)c2ccco2)cc1 (stereo not given)	28µM	79µM	20µM	x	n	20µM	u	67
Cc1ccc(C=C2C(=O)c3ccccc3C2=O)o1	14.1µM	u	22.4µM	n	n	12.6µM	47.4	47.8	Pol kappa inh-2=42.3
O=C(CSc1nc(-c2ccc(F)cc2)nc2c1Cc1ccccc1O2)Nc1ccc(C(=O)O)cc1	4.5µM	u	1.4µM	5µM	u	u	7.5	x	PGK validate=2.1µM;Pol kappa inh-2=7.5
O=C(COC(=O)Cc1ccc(Cl)cc1)NCc1ccco1	x	79µM	22µM	11µM	n	8.9µM	19	19	Pol kappa inh-2=11
CCc1nn2c(=O)cc(COc3ccc(/C=C4\C(=N)N5N=C(C)SC5=NC4=O)cc3)nc2s1	35.5µM	79.4µM	u	u	u	7.08µM	33.6	47.8	Pol kappa inh-2=18.9
Cc1nc(N2CCN(C(=O)c3ccco3)CC2)c(C#N)c2c1CCCC2	n	n	n	n	n	n	x	x
O=C1/C(=C/c2ccco2)SC(=S)N1c1cccnc1	1.58µM	8.91µM	u	x	28.2µM	2.82µM	3.77	5.36	PGK validate=3.26µM;Pol kappa inh-2=4.74
C/C=C/C=C\C(=O)Nc1cccc(C2=NOC3(C2)C[C@H](C(N)=O)N(C(=O)/C=C/C)C3)c1 (stereo not given in full)	u	u	u	n	n	22.4µM	33.6	37.9
Cc1cc(C)cc(NC(=O)c2cc(S(=O)(=O)N3CCOCC3)cn2C)c1	n	n	n	n	n	n	x	x
Cc1ccccc1-n1c2nc(=O)n(C)c(=O)c-2cc2ccccc21	n	n	n	n	n	n	x	x
COc1ccc(NC(=O)CN(C)C(=O)c2cc(-c3ccco3)nc3ccccc23)cc1	x	45µM	8.9µM	4µM	u	2.8µM	30	43
O=C(O)CSc1cc(C(=O)c2ccccc2O)cn2c(=O)c3c(-c4ccccc4)csc3nc12	45µM	u	u	u	u	14µM	21	27
O=C(O)C1Oc2cc3ccccc3cc2O1	7.9µM	n	28µM	x	n	18µM	75	48	Pol kappa inh-2=8.4
COc1ccccc1CNC(=O)COC(=O)c1cc(-c2ccco2)nc2ccccc12	5µM	22µM	7.1µM	x	50µM	14µM	21	24	Pol kappa inh-2=15
Cc1cccc2c(=O)[nH]c3c(-c4nc(-c5ccc(Cl)cc5)cs4)c(O)cn3c12	x	n	u	x	n	x	x	x
CCOc1ccccc1CNS(=O)(=O)c1cnc(N)nc1	n	n	n	n	n	n	x	x
O=C(N/N=C/c1ccccn1)c1cc(-c2cccc3ccccc23)n[nH]1	n	n	n	n	n	n	x	x
SMILES	Pol beta inh	Pol kappa inh-1	POLI inh	TDP1 inh	FEN1 inh	Pol eta inh-1	POLI cherry-pick	Pol eta inh-2	others
Cc1ccn2c(=O)nc(SCC(=O)NCc3ccccc3Cl)nc2c1	x	n	56µM	x	n	18µM	67	60	Pol kappa inh-2=27
C/C=C\C=C\C(=O)N1CC2(CC(c3cccc(NC(=O)COc4ccc(Cl)cc4)c3)=NO2)C[C@H]1C(N)=O (stereo not given in full)	n	n	u	n	n	n	x	x
COc1cc(NS(=O)(=O)c2ccc(NC(=S)NC(=O)/C=C/c3ccc(OC)c(OC)c3)cc2)ncn1	n	n	u	x	45µM	32µM	38	x	PGK validate=29µM;Pol kappa inh-2=27
CC(=C/C(=O)O)/C=C/c1ccc(Cl)o1	12.6µM	25.1µM	7.94µM	25.1µM	n	1.12µM	21.2	8.49	PGK validate=14.6µM
COc1cc(/C=C2/C(=O)NN(c3ccc(Cl)cc3)C2=O)cc(OC)c1O	n	n	u	x	n	n	x	x
CCCC(=O)c1ccc(OC(=O)c2c(-c3ccccc3Cl)noc2C)cc1	n	n	n	n	n	n	x	x
O=C(CSc1nc(-c2ccccc2)nc2c1Cc1ccccc1O2)Nc1ccc(C(=O)O)cc1	2µM	10µM	u	4.5µM	u	7.9µM	9.5	u	Pol kappa inh-2=42
CCCCCCNc1ccc(/C=C/c2ccnc3ccccc23)cc1	x	n	n	x	n	x	x	x
C/C=C\C=C\C(=O)N1CC2(CC(c3cccc(NC(=O)CC)c3)=NO2)C[C@H]1C(N)=O (stereo not given in full)	n	79.4µM	u	n	u	35.5µM	11.9	53.6
COc1cc(F)c(S(=O)(=O)N2CCN(S(=O)(=O)c3cccs3)CC2)c(F)c1	x	x	x	n	x	x	x	x
Cc1ccc(NS(=O)(=O)c2cc3c(cc2Cl)NC(=O)C3)cc1C	x	x	x	n	x	x	x	x
CCCN(Cc1cccs1)C(=O)Nc1cc(C)ccc1OC	n	n	n	n	n	n	x	x
Cn1nc(-c2cccnc2)nc2c(=O)n(C)c(=O)nc1-2	x	n	n	n	n	x	1.68	2.39

Screening data as filed in PubChem BioAssay.
